Screens from PubChem.
Rows were chosen to be rich in hits. Some 11% of all compounds tested hit in one or more screens of this group.
HP1b binding inh – inhibitors of HP1-beta chromodomain binding to methylated histone tails | AlphaScreen HP1-beta / biotin-H3K9me3 peptide binding | Potency, µM (doses to about 114 µM), hits mostly inhibitors | 390,000 tested, 0.56% active; further: nearly all actives have a fitted effect of over 70% in size
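Compound inhibition of the preformed complex between 50 nM HP1-beta and 50 nM biotinylated H3K9me3 peptide was read by AlphaScreen. Buffer was PBS pH 7.4 with 0.01% Tween-20. Incubations ran 30 min at room temperature, with 10 ug/mL donor/acceptor beads.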
L3MBTL1 inh – inhibitors of human L3MBTL1; Q9Y468; AlphaScreen L3MBTL1–H3K9me1 peptide binding; Potency, µM (highest dose often 57.1 µM), usual class: inhibitors; 230,000 tested, 0.66% active; AID 485360; further: nearly all actives have a fitted effect of over 60% in size
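First, the protein-peptide complex forms for 30 min at room temperature (L3MBTL1 50 nM, biotinylated H3K9me1 peptide 75 nM). Next, compounds are pin-transferred and incubated 30 min. Finally, AlphaScreen beads are added and read after 30 min.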
JMJD2A Tudor – inhibitors of human JMJD2A Tudor domain; AlphaScreen JMJD2A-Tudor / H3K4me3 peptide binding; Potency, µM (top dose mostly 114 µM), hits mostly inhibitors; 390,000 tested, 4.4% active; further: nearly all actives have a fitted effect of over 50% in size
G9a inh – G9a (human) methyltransferase inhibition; Q96KQ7; G9a H3K9 monomethylation, AlphaScreen, 2 h; Potency, µM (titrated, usually from 102 µM), actives largely listed as inhibitors; 350,000 tested, 8.8% active; AID 504332; further: nearly all actives have a fitted effect of over 75% in size
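Enzyme 20 nM + cpd, 15 min RT; add b-H3K9 pep 500 nM / SAM 20 uM; 2 h RT; anti-H3K9me1 Ab 0.5 ug/mL + SA donor / anti-rabbit acceptor beads 20 ug/mL each, 10 min; AlphaScreen read.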
BAZ2B inh – blocks human BAZ2B | AlphaScreen BAZ2B-H3K14Ac peptide displacement | Potency, µM (top dose mostly 114 µM), actives largely listed as inhibitors | 360,000 tested, 4.4% active | AID 504333; further: nearly all actives have a fitted effect of over 60% in size
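BAZ2B 50 nM plus b-H3(5-23)K14Ac 50 nM, PBS pH 7.4/0.01% Tween-20, 30 min RT; compound added (max 110 uM), 30 min RT; streptavidin donor/Ni-chelate acceptor beads 10 ug/mL final, 20 min dark; AlphaScreen read.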
Hits are given with their value; [ ] = dose if it differs, or a comment. The call rests on the fitted dose curve; in most records, active means well fitted inhibition curve with a large enough effect; inconclusive means small, poorly fitted or top-dose-only effect; inactive means no such curve, though single readings can be large or run the other way.

What do the screens show for `CCOC(=O)c1c(NC(=O)C2C3C=CC(C3)C2(C)C(=O)O)sc2c1CCCC2` (stereo not drawn)?
HP1b binding inh: inactive; L3MBTL1 inh: inactive; JMJD2A Tudor: inactive; G9a inh: inactive; BAZ2B inh: 56.2µM

How did COc1ccc(F)cc1S(=O)(=O)Nc1cccc(-c2ccc(N3CCCCCC3)nn2)c1 do in these assays?
HP1b binding inh: inactive; JMJD2A Tudor: inactive; G9a inh: inactive; BAZ2B inh: inactive

What do the screens show for `CCn1c(SCC(=O)N/N=C/c2ccc(C)o2)nnc1-c1ccc(C)cc1`?
HP1b binding inh: inactive; L3MBTL1 inh: inactive; JMJD2A Tudor: inconclusive; G9a inh: 44.7µM; BAZ2B inh: inactive

What do the screens show for `Cc1ccc(OCC(O)CN2CCN(c3ccccc3)CC2)cc1` (stereo not drawn)?
HP1b binding inh: inactive; L3MBTL1 inh: inactive; JMJD2A Tudor: inactive; G9a inh: inactive; BAZ2B inh: inactive

Results for CC(=O)Nc1nc(C)c(-c2csc(Nc3cccc(C(C)=O)c3)n2)s1 ?
HP1b binding inh: inactive; JMJD2A Tudor: inactive; G9a inh: 39.8µM; BAZ2B inh: inactive

What do the screens show for `Cc1ccc(NC(=O)CSc2nnc(-c3cccnc3)s2)cc1`?
HP1b binding inh: inactive; L3MBTL1 inh: inactive; JMJD2A Tudor: inactive; G9a inh: 79.4µM; BAZ2B inh: inactive

How did O=C(N/N=C/c1ccncc1)c1cccc(N/N=C/c2ccncc2)c1 do in these assays?
HP1b binding inh: inactive; L3MBTL1 inh: inactive; JMJD2A Tudor: inconclusive; G9a inh: inconclusive; BAZ2B inh: inactive

What do the screens show for `COc1ccc(N2CCN(S(=O)(=O)c3csc(C(N)=O)c3)CC2)cc1`?
HP1b binding inh: inactive; JMJD2A Tudor: inactive; G9a inh: inactive; BAZ2B inh: inactive

How did CCOc1ccccc1NC(=O)Cn1cc(C(=O)c2ccc(Cl)cc2)c(=O)c2ccc(C)nc21 do in these assays?
HP1b binding inh: inactive; JMJD2A Tudor: inactive; G9a inh: inactive; BAZ2B inh: inactive

Results for CCN(CC(=O)Nc1ccc(OC)cc1)C(=O)c1cc(-c2cccs2)nn1-c1ccccc1 ?
HP1b binding inh: inactive; L3MBTL1 inh: inactive; JMJD2A Tudor: inactive; G9a inh: inconclusive; BAZ2B inh: inactive

What do the screens show for `CC(C)CC(=O)OCc1cc(=O)n2nc(C3CCCCC3)sc2n1`?
HP1b binding inh: inactive; JMJD2A Tudor: inactive; G9a inh: inactive; BAZ2B inh: inactive

What do the screens show for `Oc1ccc2ccccc2c1CN1CCCC1`?
HP1b binding inh: inactive; L3MBTL1 inh: inactive; JMJD2A Tudor: inactive; G9a inh: 6.3µM; BAZ2B inh: inactive

How did Cc1ccccc1NC(=O)CSc1nccn1C do in these assays?
HP1b binding inh: inactive; JMJD2A Tudor: inactive; G9a inh: inactive; BAZ2B inh: inactive

What do the screens show for `COc1ccc(-n2c3c(cc(-c4nc(-c5ccc(Cl)cc5)cs4)c2=O)C(=O)CC(C)(C)C3)cc1`?
HP1b binding inh: inactive; JMJD2A Tudor: inactive; G9a inh: 4.5µM; BAZ2B inh: inconclusive

What do the screens show for `CCOC(=O)c1cc(-c2ccc(OC)cc2)n(CCC(=O)Nc2ccccc2OC)c1C`?
HP1b binding inh: inactive; JMJD2A Tudor: 28µM; G9a inh: inactive; BAZ2B inh: 79µM

What do the screens show for `Cc1ccc(N2C(=O)C(CN3CCCCC3)C2c2ccccc2)cc1` (stereo not drawn)?
HP1b binding inh: 89.1µM; L3MBTL1 inh: inactive; JMJD2A Tudor: inactive; G9a inh: inactive; BAZ2B inh: inactive

Results for N#CC1=C(N)NC(SCC(=O)Nc2ccc(Br)cc2)=C(C#N)C12CCCCC2 ?
HP1b binding inh: inactive; JMJD2A Tudor: inconclusive; G9a inh: 70.8µM; BAZ2B inh: inconclusive

How did O=C(Nc1ccccc1C(=O)O)c1ncn[nH]1 do in these assays?
HP1b binding inh: inactive; L3MBTL1 inh: inactive; JMJD2A Tudor: inactive; G9a inh: 10µM; BAZ2B inh: inconclusive

How did CCN(CC)CCCN1C(=O)c2oc3ccccc3c(=O)c2C1c1cccs1 (stereo not drawn) do in these assays?
G9a inh: 50.1µM; BAZ2B inh: inactive

What do the screens show for `O=C(c1cn(CCOc2ccc(Cl)cc2)c2ccccc12)C1CCCCC1`?
HP1b binding inh: inactive; JMJD2A Tudor: inactive; G9a inh: inactive; BAZ2B inh: inactive

How did COc1ccccc1Nc1nc(-c2sc(NC(=O)c3cccc(Cl)c3)nc2C)cs1 do in these assays?
L3MBTL1 inh: inactive; G9a inh: 32µM; BAZ2B inh: inconclusive

How did COc1cccc(CSc2ccc(S(=O)(=O)N3CCOCC3)cc2C(=O)NCC2CCCO2)c1OC (stereo not drawn) do in these assays?
HP1b binding inh: inactive; JMJD2A Tudor: inactive; G9a inh: 40µM; BAZ2B inh: inactive

How did CCn1c2ccccc2c2nnc(NN)nc21 do in these assays?
HP1b binding inh: inactive; L3MBTL1 inh: inactive; JMJD2A Tudor: 50.1µM; G9a inh: inconclusive; BAZ2B inh: inconclusive

Results for CN(C)CC/C=C1\c2ccccc2Sc2cc(F)c(Cl)cc21 ?
HP1b binding inh: inactive; JMJD2A Tudor: inconclusive

What do the screens show for `COC(=O)CSc1nnc([C@H](Cc2ccccc2)NC(=O)OC(C)(C)C)o1`?
HP1b binding inh: inactive; L3MBTL1 inh: inactive; JMJD2A Tudor: inactive; G9a inh: inactive; BAZ2B inh: inactive

Results for Cc1n[nH]c(=O)c2c(NC(=O)CSc3nc4ccccc4c(=O)n3C(C)C)oc(C)c12 ?
HP1b binding inh: inactive; JMJD2A Tudor: inactive; G9a inh: 56.2µM; BAZ2B inh: inactive

How did O=c1c2cc(Cl)ccc2[nH]c(=S)n1Cc1ccco1 do in these assays?
HP1b binding inh: inactive; L3MBTL1 inh: inactive; JMJD2A Tudor: inactive; G9a inh: inactive[12.7 µM]; BAZ2B inh: inactive

Results for Cc1ccc(Cl)cc1N1CCN(C(=O)CSc2ccsc2[N+](=O)[O-])CC1 ?
HP1b binding inh: inactive; L3MBTL1 inh: inconclusive; JMJD2A Tudor: inconclusive; G9a inh: 50µM; BAZ2B inh: 50µM

What do the screens show for `COc1cc(C(CC(=O)NCc2ccccc2)N2Cc3ccccc3C2=O)cc(OC)c1OC` (stereo not drawn)?
HP1b binding inh: inactive; JMJD2A Tudor: inactive; G9a inh: inconclusive; BAZ2B inh: inactive

How did COc1nccnc1NS(=O)(=O)c1ccc(NC(=O)c2ccc(F)cc2)cc1 do in these assays?
HP1b binding inh: inactive; JMJD2A Tudor: inactive; G9a inh: inactive; BAZ2B inh: inactive

What do the screens show for `COc1ccc(S(=O)(=O)Oc2cccc(C(=S)N3CCOCC3)c2)cc1`?
HP1b binding inh: inactive; JMJD2A Tudor: inactive; G9a inh: inactive; BAZ2B inh: inactive

What do the screens show for `CCOC(=O)N1CCN(Cc2ccccn2)CC1`?
HP1b binding inh: inactive; JMJD2A Tudor: 0.79µM; G9a inh: 7.1µM; BAZ2B inh: inconclusive

What do the screens show for `CC(C)c1cccc(C(C)C)c1NS(=O)(=O)c1cccs1`?
HP1b binding inh: inactive; JMJD2A Tudor: inactive; G9a inh: inactive; BAZ2B inh: inactive
